Data as given in the supplement of paper PMC11732987, “Enantioselective OTUD7B fragment discovery through chemoproteomics screening and high-throughput optimisation” (Communications Chemistry, 2025).

Experiments:
Assay in all cases: log2 ratio of Biotin-Ahx-Ub-VS probe labelling (fragment/DMSO); higher = less target engagement (more negative = stronger competition), active = hit call of the paper (q ≤ 0.05, log2 ratio ≤ -1)
Settings in all cases: compound concentration: 200 uM; treatment time: 3 h
[1] = biological target: T1, USP19 (UniProt O94966)
T1 sequence (whole entry): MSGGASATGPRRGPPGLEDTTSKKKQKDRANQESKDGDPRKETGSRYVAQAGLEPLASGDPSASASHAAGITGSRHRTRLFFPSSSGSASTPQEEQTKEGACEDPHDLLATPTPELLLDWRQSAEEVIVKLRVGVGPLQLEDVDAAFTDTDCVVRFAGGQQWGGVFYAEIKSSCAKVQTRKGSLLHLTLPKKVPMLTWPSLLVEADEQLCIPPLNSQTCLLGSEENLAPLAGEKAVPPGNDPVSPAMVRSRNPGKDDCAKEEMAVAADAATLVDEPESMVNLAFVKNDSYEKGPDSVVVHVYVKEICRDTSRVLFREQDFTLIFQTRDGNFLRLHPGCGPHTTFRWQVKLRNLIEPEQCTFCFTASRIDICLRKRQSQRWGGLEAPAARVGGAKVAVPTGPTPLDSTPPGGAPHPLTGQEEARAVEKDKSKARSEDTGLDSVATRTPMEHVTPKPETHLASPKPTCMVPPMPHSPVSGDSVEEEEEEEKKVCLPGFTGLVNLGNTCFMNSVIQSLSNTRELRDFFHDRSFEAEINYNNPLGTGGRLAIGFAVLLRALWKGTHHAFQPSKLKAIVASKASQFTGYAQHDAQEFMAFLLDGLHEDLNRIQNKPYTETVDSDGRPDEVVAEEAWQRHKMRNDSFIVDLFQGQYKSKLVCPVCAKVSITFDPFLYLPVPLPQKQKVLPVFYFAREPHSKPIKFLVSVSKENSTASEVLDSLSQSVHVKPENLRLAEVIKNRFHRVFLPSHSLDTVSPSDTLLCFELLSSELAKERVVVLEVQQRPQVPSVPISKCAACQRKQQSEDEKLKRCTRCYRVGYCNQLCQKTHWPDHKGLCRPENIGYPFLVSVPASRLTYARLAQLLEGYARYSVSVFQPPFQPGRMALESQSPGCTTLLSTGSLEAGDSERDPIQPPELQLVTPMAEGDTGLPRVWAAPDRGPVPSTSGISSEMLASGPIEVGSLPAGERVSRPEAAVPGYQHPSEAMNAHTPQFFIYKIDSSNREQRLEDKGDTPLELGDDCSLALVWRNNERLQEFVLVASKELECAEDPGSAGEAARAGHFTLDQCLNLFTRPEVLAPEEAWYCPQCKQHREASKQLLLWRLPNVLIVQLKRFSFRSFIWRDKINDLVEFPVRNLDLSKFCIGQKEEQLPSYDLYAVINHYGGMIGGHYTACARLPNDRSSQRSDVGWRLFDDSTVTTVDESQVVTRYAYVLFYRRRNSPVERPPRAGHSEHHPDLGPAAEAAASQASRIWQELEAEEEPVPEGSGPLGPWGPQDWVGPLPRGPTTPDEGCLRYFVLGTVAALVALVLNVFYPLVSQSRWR
Outline: (§1)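 The table lists average log2 ratios of fragment over vehicle, from an unpaired t-test on global-median-normalised Spectronaut label-free quantities. Proteins with ≥2 unique peptides were used. Samples were HEK293T lysate (495 µg) treated in triplicate with fragment at 200 µM or vehicle for 3 h, then with Biotin-Ahx-Ub-VS (0.5 µM final) for 1 h, with labelled DUBs NeutrAvidin-enriched and run by diaPASEF LC-MS/MS.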

[2] = biological target: T2, USP22 (UniProt Q9UPT9)
T2 sequence (whole entry): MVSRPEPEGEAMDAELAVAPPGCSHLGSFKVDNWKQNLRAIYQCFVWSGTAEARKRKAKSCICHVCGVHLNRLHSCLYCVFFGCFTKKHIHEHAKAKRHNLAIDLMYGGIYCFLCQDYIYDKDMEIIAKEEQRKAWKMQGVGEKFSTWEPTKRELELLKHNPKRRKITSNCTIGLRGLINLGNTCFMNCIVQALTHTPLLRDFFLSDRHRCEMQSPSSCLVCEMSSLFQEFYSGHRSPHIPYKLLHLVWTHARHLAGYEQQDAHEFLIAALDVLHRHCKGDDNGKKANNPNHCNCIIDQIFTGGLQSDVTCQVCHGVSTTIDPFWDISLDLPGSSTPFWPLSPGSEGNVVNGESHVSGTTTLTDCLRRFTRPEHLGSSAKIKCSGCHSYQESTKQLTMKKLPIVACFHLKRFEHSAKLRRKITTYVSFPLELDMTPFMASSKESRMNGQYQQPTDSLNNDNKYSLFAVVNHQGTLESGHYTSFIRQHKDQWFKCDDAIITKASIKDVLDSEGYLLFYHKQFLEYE
Outline: as §1

[3] = biological target: USP24 (UniProt Q9UPU5)
Outline: as §1

[4] = biological target: T3, USP25 (UniProt Q9UHP3)
T3 sequence (whole entry): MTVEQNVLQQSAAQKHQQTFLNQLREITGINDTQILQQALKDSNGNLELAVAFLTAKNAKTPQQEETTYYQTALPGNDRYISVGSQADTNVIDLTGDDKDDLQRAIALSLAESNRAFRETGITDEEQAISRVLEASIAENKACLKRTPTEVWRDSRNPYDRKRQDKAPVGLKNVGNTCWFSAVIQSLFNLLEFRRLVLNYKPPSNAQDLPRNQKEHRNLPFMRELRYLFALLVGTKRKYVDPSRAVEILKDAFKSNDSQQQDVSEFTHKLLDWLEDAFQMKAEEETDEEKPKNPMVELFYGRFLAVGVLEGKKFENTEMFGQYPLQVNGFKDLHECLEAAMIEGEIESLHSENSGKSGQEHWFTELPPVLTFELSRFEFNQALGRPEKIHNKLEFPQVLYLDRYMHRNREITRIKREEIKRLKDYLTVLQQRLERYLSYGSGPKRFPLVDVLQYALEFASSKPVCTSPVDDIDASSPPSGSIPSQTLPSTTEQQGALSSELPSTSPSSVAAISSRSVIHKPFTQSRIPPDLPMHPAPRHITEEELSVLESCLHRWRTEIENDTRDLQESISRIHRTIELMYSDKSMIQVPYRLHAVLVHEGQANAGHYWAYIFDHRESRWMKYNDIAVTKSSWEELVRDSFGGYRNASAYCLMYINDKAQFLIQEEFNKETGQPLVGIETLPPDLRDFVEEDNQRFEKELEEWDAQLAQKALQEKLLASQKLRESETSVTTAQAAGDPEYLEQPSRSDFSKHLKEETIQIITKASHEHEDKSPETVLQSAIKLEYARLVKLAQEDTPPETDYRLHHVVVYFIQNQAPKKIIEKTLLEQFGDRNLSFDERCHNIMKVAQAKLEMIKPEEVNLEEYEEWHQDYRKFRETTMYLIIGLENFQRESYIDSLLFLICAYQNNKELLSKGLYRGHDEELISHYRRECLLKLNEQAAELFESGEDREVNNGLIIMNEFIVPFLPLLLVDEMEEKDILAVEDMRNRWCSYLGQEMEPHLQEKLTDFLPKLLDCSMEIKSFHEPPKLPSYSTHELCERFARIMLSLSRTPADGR
Outline: as §1

[5] = biological target: T4, USP28 (UniProt Q96RU2)
T4 sequence (whole entry): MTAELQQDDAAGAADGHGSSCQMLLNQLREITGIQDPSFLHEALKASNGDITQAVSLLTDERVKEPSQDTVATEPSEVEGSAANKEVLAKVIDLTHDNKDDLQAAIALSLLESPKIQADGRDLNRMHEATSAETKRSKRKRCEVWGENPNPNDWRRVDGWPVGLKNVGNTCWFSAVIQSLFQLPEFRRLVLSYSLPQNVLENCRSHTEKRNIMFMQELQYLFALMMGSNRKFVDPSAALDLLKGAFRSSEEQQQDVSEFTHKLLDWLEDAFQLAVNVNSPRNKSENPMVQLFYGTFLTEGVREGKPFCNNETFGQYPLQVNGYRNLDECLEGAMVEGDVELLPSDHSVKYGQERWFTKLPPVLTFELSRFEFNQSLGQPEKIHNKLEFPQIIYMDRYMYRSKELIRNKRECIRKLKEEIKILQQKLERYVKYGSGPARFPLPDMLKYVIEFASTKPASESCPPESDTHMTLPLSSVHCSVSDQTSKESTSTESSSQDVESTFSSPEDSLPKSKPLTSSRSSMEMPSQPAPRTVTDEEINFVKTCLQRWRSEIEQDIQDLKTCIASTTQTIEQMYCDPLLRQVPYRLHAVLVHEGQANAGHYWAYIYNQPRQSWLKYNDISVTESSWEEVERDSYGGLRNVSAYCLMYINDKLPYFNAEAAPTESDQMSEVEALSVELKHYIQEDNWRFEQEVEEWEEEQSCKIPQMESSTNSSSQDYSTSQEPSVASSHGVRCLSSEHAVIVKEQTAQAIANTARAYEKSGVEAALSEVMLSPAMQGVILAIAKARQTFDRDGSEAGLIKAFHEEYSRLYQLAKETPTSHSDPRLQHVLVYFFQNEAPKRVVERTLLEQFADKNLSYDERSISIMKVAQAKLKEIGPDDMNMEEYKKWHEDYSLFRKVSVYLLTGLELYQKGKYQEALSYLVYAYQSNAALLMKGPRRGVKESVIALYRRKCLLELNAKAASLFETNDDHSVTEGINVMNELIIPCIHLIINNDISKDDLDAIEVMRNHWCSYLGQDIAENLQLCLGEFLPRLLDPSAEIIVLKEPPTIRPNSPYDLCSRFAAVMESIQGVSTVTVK
Outline: as §1

Measured: log2 ratio of Biotin-Ahx-Ub-VS probe labelling

USP24, sequence (Q9UPU5 whole entry): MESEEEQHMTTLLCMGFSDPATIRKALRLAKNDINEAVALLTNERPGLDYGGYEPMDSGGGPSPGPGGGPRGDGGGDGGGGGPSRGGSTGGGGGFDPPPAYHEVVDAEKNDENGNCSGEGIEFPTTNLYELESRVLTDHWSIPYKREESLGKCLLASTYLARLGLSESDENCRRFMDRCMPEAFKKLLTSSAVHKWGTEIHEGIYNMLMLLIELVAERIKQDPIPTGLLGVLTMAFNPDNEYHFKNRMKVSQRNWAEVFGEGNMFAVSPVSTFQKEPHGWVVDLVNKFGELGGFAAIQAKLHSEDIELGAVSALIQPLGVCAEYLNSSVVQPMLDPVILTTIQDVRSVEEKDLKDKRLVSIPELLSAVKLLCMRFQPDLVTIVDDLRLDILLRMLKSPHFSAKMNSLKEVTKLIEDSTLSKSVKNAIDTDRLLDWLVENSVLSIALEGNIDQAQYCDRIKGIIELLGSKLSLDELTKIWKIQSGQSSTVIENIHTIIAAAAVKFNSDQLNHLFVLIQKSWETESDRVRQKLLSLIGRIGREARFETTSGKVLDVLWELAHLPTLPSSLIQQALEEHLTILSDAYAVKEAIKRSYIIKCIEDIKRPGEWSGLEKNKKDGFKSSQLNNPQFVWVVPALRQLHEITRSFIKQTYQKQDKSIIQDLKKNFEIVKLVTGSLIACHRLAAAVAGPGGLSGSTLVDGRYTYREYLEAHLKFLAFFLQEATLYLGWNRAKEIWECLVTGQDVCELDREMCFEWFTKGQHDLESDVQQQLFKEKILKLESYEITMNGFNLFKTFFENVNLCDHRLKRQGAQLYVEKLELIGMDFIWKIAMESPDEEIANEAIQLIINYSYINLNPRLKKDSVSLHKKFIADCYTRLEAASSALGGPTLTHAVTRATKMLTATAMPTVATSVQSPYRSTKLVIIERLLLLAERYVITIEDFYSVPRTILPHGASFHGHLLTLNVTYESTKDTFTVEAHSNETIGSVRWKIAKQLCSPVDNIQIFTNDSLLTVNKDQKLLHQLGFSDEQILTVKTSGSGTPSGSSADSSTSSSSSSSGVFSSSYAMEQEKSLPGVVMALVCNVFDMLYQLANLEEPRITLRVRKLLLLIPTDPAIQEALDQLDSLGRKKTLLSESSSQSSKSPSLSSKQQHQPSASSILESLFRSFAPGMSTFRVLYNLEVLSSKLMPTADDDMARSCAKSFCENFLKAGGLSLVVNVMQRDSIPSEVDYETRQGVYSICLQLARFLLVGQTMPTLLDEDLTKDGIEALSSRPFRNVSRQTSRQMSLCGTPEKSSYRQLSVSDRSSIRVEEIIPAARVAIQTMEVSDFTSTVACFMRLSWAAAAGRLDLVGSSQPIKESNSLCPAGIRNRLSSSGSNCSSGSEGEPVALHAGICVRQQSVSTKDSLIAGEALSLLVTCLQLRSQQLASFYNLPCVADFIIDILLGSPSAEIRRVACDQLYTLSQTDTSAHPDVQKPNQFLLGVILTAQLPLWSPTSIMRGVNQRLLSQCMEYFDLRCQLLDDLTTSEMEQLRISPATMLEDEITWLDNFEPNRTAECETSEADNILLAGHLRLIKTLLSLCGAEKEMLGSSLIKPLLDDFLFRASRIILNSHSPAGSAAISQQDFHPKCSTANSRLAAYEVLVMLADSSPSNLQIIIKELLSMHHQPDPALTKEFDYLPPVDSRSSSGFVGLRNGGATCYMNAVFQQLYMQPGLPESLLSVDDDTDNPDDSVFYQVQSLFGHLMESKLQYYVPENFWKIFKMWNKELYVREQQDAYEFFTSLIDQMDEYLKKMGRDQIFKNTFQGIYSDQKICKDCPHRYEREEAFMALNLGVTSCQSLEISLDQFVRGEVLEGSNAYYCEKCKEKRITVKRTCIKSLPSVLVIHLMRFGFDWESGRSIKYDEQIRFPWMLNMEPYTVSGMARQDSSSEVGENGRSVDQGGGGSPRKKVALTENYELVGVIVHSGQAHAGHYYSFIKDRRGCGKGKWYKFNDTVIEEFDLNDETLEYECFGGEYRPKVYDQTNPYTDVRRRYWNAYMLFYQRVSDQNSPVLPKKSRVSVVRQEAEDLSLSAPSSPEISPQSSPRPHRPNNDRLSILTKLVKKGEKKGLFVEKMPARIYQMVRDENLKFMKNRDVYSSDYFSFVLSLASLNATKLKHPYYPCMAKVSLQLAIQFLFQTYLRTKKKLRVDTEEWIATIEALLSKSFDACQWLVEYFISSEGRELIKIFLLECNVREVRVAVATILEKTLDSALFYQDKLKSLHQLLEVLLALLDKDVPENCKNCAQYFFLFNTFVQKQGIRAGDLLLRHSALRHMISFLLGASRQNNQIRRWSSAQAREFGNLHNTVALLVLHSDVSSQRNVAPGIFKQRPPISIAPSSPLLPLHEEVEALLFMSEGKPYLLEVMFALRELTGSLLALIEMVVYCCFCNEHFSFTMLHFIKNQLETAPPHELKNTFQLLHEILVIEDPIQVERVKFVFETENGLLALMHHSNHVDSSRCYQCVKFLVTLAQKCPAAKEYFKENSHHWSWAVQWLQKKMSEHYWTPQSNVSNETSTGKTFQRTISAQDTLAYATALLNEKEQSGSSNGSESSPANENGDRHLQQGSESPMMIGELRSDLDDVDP

O=C(CN1CCN(C(=O)CCl)CC1)Nc1cccc(F)c1
inactive: [1] -0.265 | [2] 0.00778 | [3] -0.335 | [4] -0.473 | [5] -0.428
